Source: PubChem BioAssay (National Center for Advancing Translational Sciences (NCATS))
Most compounds without a hit are left out; they make up all but 5.9% or so of the library.
rTrxR1 inhibitor = inhibitors of rat thioredoxin reductase 1; O89049; recombinant rTrxR1, NADPH fluorescence consumption, selenite substrate; Potency, µM (doses to about 114 µM), without a hit: at the highest dose activity change, negative = inhibition, hits mostly inhibitors; AID 588453; actives 1% (n = 390,000); also: potency is read from the fitted curve at half-maximal effect; nearly all actives have a fitted effect of over 65% in size
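Rat TrxR1 (90 nM in the dispensed reagent) was pre-reduced with 400 uM NADPH for 5 min at room temperature, then incubated with compound for 15 min. After 400 uM selenite was added, NADPH fluorescence (Ex 340/Em 450 nm) was followed for 8 min.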
RORgamma inh = blocks mouse ROR gamma transcriptional activity; P51450; Potency, µM (titrated, usually from 53.6 µM), inactives show at the top dose activity change, negative = inhibition, actives largely listed as inhibitors; Drosophila S2 Gal4-RORgamma UAS-luciferase reporter, 20 h; actives 5.4% (n = 310,000); also: potency is read from the fitted curve at half-maximal effect; nearly all actives have a fitted effect of over 60% in size
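Schneider cells (Drosophila), stable Gal4 DBD–ROR gamma + UAS-luc; 1 hr cmpd preincubation; Cu2+ induction 700 uM final; 20 hr ambient; luminescence.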
GALK inh = galactokinase (human) inhibition; Potency, µM (doses to about 57.5 µM), without a hit: top-dose activity change, negative = inhibition, hits mostly inhibitors; Purified GALK, Kinase-Glo residual ATP luminescence; P51570; AID 1868; actives 0.007% (n = 270,000); also: potency is read from the fitted curve at half-maximal effect
Target sequence (P51570 whole entry, looked up): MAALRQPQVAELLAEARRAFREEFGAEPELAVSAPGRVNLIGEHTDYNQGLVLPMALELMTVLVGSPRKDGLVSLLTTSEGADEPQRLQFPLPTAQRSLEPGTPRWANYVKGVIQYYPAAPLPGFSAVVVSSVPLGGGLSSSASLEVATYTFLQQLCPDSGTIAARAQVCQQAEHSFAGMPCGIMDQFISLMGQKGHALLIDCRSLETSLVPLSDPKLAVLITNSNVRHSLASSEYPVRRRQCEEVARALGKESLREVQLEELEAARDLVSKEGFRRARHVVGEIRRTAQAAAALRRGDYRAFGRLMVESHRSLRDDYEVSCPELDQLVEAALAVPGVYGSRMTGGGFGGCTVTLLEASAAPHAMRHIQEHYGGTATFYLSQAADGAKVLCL
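5 nM enzyme, 35 uM ATP, 100 uM galactose, 20 mM HEPES pH8.0, 5 mM MgCl2; 1 h RT; residual ATP by Kinase-Glo Plus luminescence, qHTS format.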
FBPA coupling cs = inhibits coupling enzyme system, counter-screen for aldolase hits. activity change, negative = inhibition, % at 58.2 µM, hits read low. coupling enzyme system counterscreen, AmpLite Red fluorescence. actives 0.67% (n = 290,000); in the data active = activity change below about -30%
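Compounds tested against the coupling enzymes alone at 57.5 uM final; readout was AmpLite Red fluorescence (525/598 nm) after 20 min at RT.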
TrxR1 substrate = substrates of rat thioredoxin reductase 1; actives 0.01% (n = 390,000); O89049; purified TrxR1 substrate turnover, NADPH consumption readout; Potency, µM (top dose mostly 114 µM), for inactives: at the top dose activity change, negative = substrate turnover; also: potency is read from the fitted curve at half-maximal effect; nearly all actives have a fitted effect of over 50% in size
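Rat TrxR1, dispensed at 90 nM, was prereduced with 400 uM NADPH (final) for 5 min at ~22 deg C, then incubated with compound 15 min before 400 uM selenite. A first-read NADPH fluorescence drop versus no-compound background flagged substrates.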
Gal4-VP16 FLuc = inhibits Gal4-VP16 luciferase reporter, ROR gamma counter-screen; actives 3.5% (n = 310,000); Drosophila S2 Gal4-VP16 UAS-luciferase, luminescence, 20 h; AID 2546; Potency, µM (titrated, usually from 53.6 µM), without a hit: at the top dose activity, negative = inhibition, most hits filed as inhibitors;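 also: Gal4-VP16 expression switched on by copper sulfate through the metallothionein promoter; potency is read from the fitted curve at half-maximal effect; nearly all actives have a fitted effect of over 50% in size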
Numbers without * were called inactive; u = inconclusive; x = no result shown; [ ] = another dose, or the depositor's remark. Unless noted, calls follow the shape of the dose curve; as a rule, active = well fitted curve in the direction sought with a large enough effect; inconclusive = small, poorly fitted or top-dose-only effect, or another doubt; inactive = no such curve, though single readings can be large; an effect the other way counts as inactive or inconclusive. % is scaled to controls: 0 for no effect and ±100 for the full control effect.

SMILES	rTrxR1 inhibitor	RORgamma inh	GALK inh	FBPA coupling cs	TrxR1 substrate	Gal4-VP16 FLuc
N#CC1=C(N)N2C(=C(C#N)C1c1ccc(Br)cc1)Nc1ccccc12 (stereo not drawn)	0%	u	-2%	-1	3%	11µM*
COc1ccc(NC(=S)N/N=C/c2cccn2Cc2ccccc2F)cc1	16%[57.1 µM]	0.28µM*	3%	0	-4%[57.1 µM]	1.4µM*
COc1ccc(OC)c(C2=Nn3c(nnc3-c3ccccc3OC)SC2)c1	x	-35%	x	-7	x	-7%
CC(=O)Nc1nc2ccccc2n1CCN1CCOCC1	8%	u	0%	1	1%	-12%
Cc1cccc(NC(=S)NC(=O)c2ccc(-c3ccccc3)cc2)n1	4%	4µM*	0%	0	-4%	u
O=C(N/N=C/c1ccc[nH]1)c1cc(-c2ccc(Cl)cc2)nc2ccccc12	24%[57.1 µM]	1.4µM*	-3%	-2	0%[57.1 µM]	5.6µM*
CCOC(=O)/C=C(\C)Sc1cc(=O)oc2ccccc12	-34%	2%	-2%	1	-9%	24%
O=C1CC(Sc2nnnn2C2CCCCC2)C(=O)N1c1ccccc1 (stereo not drawn)	u	u	-3%	-3	13%	5µM*
Cc1cccn2c(Nc3ccccc3)c(-c3ccccn3)nc12	7%	3.2µM*	-1%	3	-3%	5µM*
C/C(=N\O)C1/C(=N/O)CC2C1C2(C)C (stereo not drawn)	8%	-21%	1%	-2	4%	5%
Brc1ccc(-c2cn3nc4c(nc3n2)CCCC4)cc1	16%[57.1 µM]	u	0%	-7	12%[57.1 µM]	u
CCOC(=O)c1sc(NC(=O)c2cccnc2)c(C#N)c1C	7%	34%	-21%	0	-5%[57.1 µM]	-8%
Cc1ccc(CN(C)C(=O)CCc2nc3sc4c(c3c(=O)[nH]2)CCCC4)o1	50µM*	u	2%	0	-3%	-18%
Cn1c(C(=O)NCCN2CCOCC2)cc2c(=O)n(C)c3ccccc3c21	2%[57.1 µM]	-32%	2%	-2	17%[57.1 µM]	1%
O=C(CSC(=S)N1CCCCC1)Nc1nc(-c2ccccc2)c(-c2ccccc2)o1	-2%	5.6µM*	1%	2	-1%	u
C=CCn1c(CCc2cc(C(C)(C)C)c(O)c(C(C)(C)C)c2)n[nH]c1=S	5%[57.1 µM]	2.5µM*	-2%	-8	0%[57.1 µM]	7.9µM*
Cc1cccn2cc(CSc3ccccc3N)nc12	27%	u	1%	-1	10%	-23%
CSc1ccc(CNC(=O)C2CCC(=O)N(CCc3cccc(F)c3)C2)cc1 (stereo not drawn)	-27%	22%	-5%	1	-13%	-2%
CCCC(=O)Nc1ccc(-c2nc3cc(C)ccc3o2)cc1	23%	4µM*	-1%	-1	59%	2.8µM*
CCOC(=O)c1c(C)cc(C)n2c1nc1ccccc12	17%[57.1 µM]	5.6µM*	-1%	-1	11%[57.1 µM]	5%
O=C(Nc1nnc(C2=COCCO2)o1)c1ccc(Cl)cc1	4%	0.63µM*	0%	0	-1%	-88%
O=C(Nc1nccs1)c1cn(-c2ccccc2)nc1-c1ccccc1	2%[57.1 µM]	7.1µM*	2%	1	5%	u
COC(=O)C1=C(CS(=O)(=O)c2ccc(C)cc2C)NC(=O)NC1c1ccc(C)cc1 (stereo not drawn)	-10%	x	x	x	-3%	x
CCC(=O)NNc1nc2c(F)cc(F)cc2s1	14%[57.1 µM]	-6%	-1%	0	7%[57.1 µM]	-28%
Cc1ccc(NC(=O)Cn2c(CCC(=O)O)ccc2-c2ccc(Cl)cc2)cc1	-7%	-8%	6%	5	-1%	8%
SMILES	rTrxR1 inhibitor	RORgamma inh	GALK inh	FBPA coupling cs	TrxR1 substrate	Gal4-VP16 FLuc
CCC(=O)NC(C)c1cc(Cl)c2cccnc2c1O (stereo not drawn)	14%	x	x	x	0%	x
O=c1c(-c2cccs2)nc2cnc(N3CCNCC3)nc2n1Cc1cccs1	x	18µM*	x	3	x	8.9µM*
Cn1c(C(=O)NCCN2CCc3ccccc3C2)cc2c(=O)n(C)c3ccccc3c21	-5%	-3%	2%	-30*	2%	9%
O=C1CC(N2CCC(c3nc4ccccc4o3)CC2)C(=O)N1c1ccc(Cl)c(C(F)(F)F)c1 (stereo not drawn)	18µM*	u	0%	-2	1%	u
COc1ccccc1NC(=S)NC1CC2CCC1C2 (stereo not drawn)	12%	2.2µM*	x	1	2%	16µM*
CC(CCc1ccccc1)NC(=S)NC1CCCCC1 (stereo not drawn)	18%[11.4 µM]	2.5µM*	9%	-2	6%[11.4 µM]	16µM*
CCCC(=O)Nc1cccc(NC(=O)CN2CCN(c3ccccc3OC)CC2)c1	6%	12%	8%	4	-1%	-2%
COc1ccc(NC(=O)C2CCCN(C(=O)Nc3cccc(OC)c3)C2)cc1 (stereo not drawn)	-8%	9%	-2%	2	-7%	8%
CCCCc1nnc(NC(=O)C2CC(=O)N(c3ccc(C)cc3)C2)s1 (stereo not drawn)	-5%	-9%	0%	4	1%	0%
CCN(Cc1ccccc1)S(=O)(=O)c1ccc(-c2coc(C)n2)cc1	5%[57.1 µM]	x	x	x	-4%[57.1 µM]	x
O=C(Nc1nc(-c2ccccn2)cs1)c1ccc(S(=O)(=O)N2CCCCC2)cc1	x	1.6µM*	-1%	0	x	6.3µM*
CCCOc1ccc(CN(CCC#N)C(=S)NC(=O)c2ccccc2)cc1	u	0.32µM*	-4%	1	-10%	0.56µM*
Cc1ccc(NC(=S)NC(C)CCc2ccccc2)cc1C (stereo not drawn)	6%	4µM*	1%	1	-1%	6.3µM*
O=c1c(-c2ccc(Cl)cc2)nc2cnc(N3CCNCC3)nc2n1Cc1cccs1	x	-11%	x	10	x	u
Cc1ccc(NC(=O)c2ccc(NC(=O)C3CCCC3)cc2)c(C)c1	-9%	x	x	x	0%	x
Cc1cc(C)cc(C(=O)Nc2nnc(SCC(=O)N3CCCc4ccccc43)s2)c1	21%[57.1 µM]	-1%	0%	19	18%[57.1 µM]	-11%
CCn1c(-c2cc(-c3cc(OC)ccc3OC)nc3ccccc23)n[nH]c1=S	16%	8.9µM*	-1%	2	14%	-17%
Cc1ccc(/C=C/C(=O)NC2=NCCS2)cc1	-5%	11µM*	x	0	-14%	u
CCOC(=O)c1cnc2c(ccc3ccccc32)c1Nc1ccc(Cl)cc1	13%	x	x	x	4%	x
CCCCn1c(-c2cccs2)nc2nc3ccccc3nc21	202%	20%	-3%	x	545%	-10%
CCn1c(CNC(=O)COc2ccc(C(C)C)cc2)nnc1SCC(=O)Nc1ccccc1F	-6%	-30%	0%	-1	-1%	u
